Calls of active or inactive are those of the source. No stated cut-off is given here; in the data, active means fold change permeability below about 0.7 or above about 1.3; inactive means in between.
assay: compounds altering in vitro BBB leakiness – cell-based, FITC-avidin fluorescence, HTS, primary screen (AID 1963498); conditions: brain endothelial barrier, actives lie on both sides; further: test concentration not given here

Question: For `COc1ccc2[nH]c3c(c2c1)CCNC3`, which fold change permeability is on record?
Answer: Its fold change permeability is 1 (inactive).

Question: For `CC(C)=CCOc1c2occc2cc2ccc(=O)oc12`, which fold change permeability is on record?
Answer: Its fold change permeability is 1.5 (active).

Question: For `NCCc1ccc(O)cc1`, which fold change permeability is on record?
Answer: Its fold change permeability is 0.7 (active).

Question: Which fold change permeability does the source give for `NC(=O)c1cc(N2CC2)c([N+](=O)[O-])cc1[N+](=O)[O-]` here?
Answer: The fold change permeability was 1 (inactive).

Question: Which fold change permeability does the source give for `CC(C)(O)[C@@H]1C2OC(=O)C1[C@]1(O)C[C@H]3O[C@]34C(=O)O[C@H]2[C@]14C` (stereo not given in full) (tested in a mixture with another compound) here?
Answer: Its fold change permeability is 1.1 (inactive).

Question: Which fold change permeability does the source give for `Cc1ncc(CNC(=O)N(CCCl)N=O)c(N)n1` here?
Answer: Its fold change permeability is 0.9 (inactive).

Question: With `C=CCN1CC[C@]23c4c5ccc(O)c4O[C@H]2C(=O)CC[C@@]3(O)[C@H]1C5` as the compound, how does the fold change permeability read?
Answer: The fold change permeability was 1 (inactive).

Question: For `COc1ccc(C(CN(C)C)C2(O)CCCCC2)cc1` (stereo not given), which fold change permeability is on record?
Answer: Its fold change permeability is 1 (inactive).

Question: For `CO[C@H]1CC[C@@H](O[C@H]2C[C@H]([C@]3(C)CC[C@]4(C[C@H](O)[C@@H](C)[C@@H]([C@@H](C)/C=C(\C)C(=O)[C@H](C)C[C@H](C)C(=O)O)O4)O3)O[C@]3(O[C@@H]([C@H]4O[C@@](O)(CO)[C@H](C)C[C@@H]4C)C[C@@H]3C)[C@@H]2C)O[C@@H]1C`, which fold change permeability is on record?
Answer: The fold change permeability was 1.3 (active).

Question: With `CC(=O)c1c(O)c(C)c(O)c(Cc2c(O)c3c(c(C(=O)/C=C/c4ccccc4)c2O)OC(C)(C)C=C3)c1O` as the compound, how does the fold change permeability read?
Answer: Its fold change permeability is 2 (active).

Question: Which fold change permeability does the source give for `CC(N)C(=O)OC(C)(C)Cc1ccc(Cl)cc1` (stereo not given) here?
Answer: The fold change permeability was 1.1 (inactive).

Question: For `COC(=O)C1=CCCN(C)C1`, which fold change permeability is on record?
Answer: The fold change permeability was 1.2 (inactive).

Question: Which fold change permeability does the source give for `CNCC(O)c1ccc(O)cc1` (stereo not given) here?
Answer: Its fold change permeability is 0.7 (active).

Question: Which fold change permeability does the source give for `O=C(O)CC[N+](=O)[O-]` here?
Answer: Its fold change permeability is 0.9 (inactive).

Question: With `COc1ccc(Cc2nccc3cc(OC)c(OC)cc23)cc1OC` as the compound, how does the fold change permeability read?
Answer: Its fold change permeability is 1.2 (inactive).
